Assay outcomes: PubChem, The Scripps Research Institute Molecular Screening Center
In the library only some 3.4% were active in any assay of this set; here they are far more common.
ADAM10 inh = ADAM10 inhibition, QFRET primary screen. recombinant ADAM10, EDANS/DABCYL FRET peptide cleavage, 3 h. inhibition, % at 7 µM. actives 0.62% (n = 370,000). AID 720582;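 active means inhibition above a per-campaign cutoff equal to the mean of compounds falling between control-based bounds plus 3 SD, cut at about 20% in these data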
proKLK7 act = activators of human kallikrein-7 zymogen. P49862. purified proKLK7, EDANS-DABCYL substrate fluorescence; 100% is mature enzyme control, 0% vehicle. activation, % at 7 µM. actives 0.9% (n = 370,000). AID 652039;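 active means activation above the mean of all tested compounds plus 3 SD, computed per campaign excluding outliers beyond control limits, cut at about 13% in these data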
PLC-gamma1 inh = blocks human PLC-gamma1 enzyme activity; P19174; purified PLC-gamma1, fluorogenic substrate, fluorescence; inhibition, % at 12.2 µM; actives 0.84% (n = 370,000); in the data active means inhibition above about 9.5%
PLCb3 inh = PLC-beta3 (human) inhibition, primary screen; inhibition, % at 12.2 µM; Purified PLC-beta3, fluorogenic substrate, fluorescence; actives 0.18% (n = 370,000); AID 720704
HGIII-sPLA2 inh = Blocks human group III sPLA2 activity. QFRET BODIPY PC-A2 liposome hydrolysis, fluorescence. inhibition, % at 12.2 µM. actives 0.56% (n = 370,000). AID 743126;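 active means inhibition above mean plus 3 SD of compounds lying within the high and low control bounds, cut at about 19% in these data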
ADAM17 inh = ADAM17 inhibition, QFRET primary screen; inhibition, % at 6.95 µM; recombinant ADAM17, EDANS/DABCYL FRET peptide cleavage; actives 0.83% (n = 370,000); P78536;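 active means inhibition above the mean of compounds lying between control limits plus 3 SD, set per campaign, cut at about 8.5% in these data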
PLCg1 ctr = inhibits human PLC-gamma1 in PLC-beta3 counter-screen. shares compounds with PLC-gamma1 inh. purified PLC-gamma1, fluorogenic substrate, fluorescence. inhibition, % at 12.3 µM. actives 3.1% (n = 3,300). AID 743258; in the data active means inhibition above about 9.5%
PLCbeta3 conf = confirmation of human PLC-beta3 inhibitors | inhibition, % at 12.3 µM | purified PLC-beta3, fluorogenic substrate fluorescence | AID 743261 | actives 1% (n = 3,300) | shares compounds with PLC-gamma1 inh
A number is an active result; 0 = inactive; - = no result shown. Unless noted, no stated cut-off is given here; in the data, active means inhibition above about 11%; inactive means the rest.

SMILES	ADAM10 inh	proKLK7 act	PLC-gamma1 inh	PLCb3 inh	HGIII-sPLA2 inh	ADAM17 inh	PLCg1 ctr	PLCbeta3 conf
N#Cc1c(NC(=O)CSc2nnnn2C2CCCC2)sc2c1CCCC2	0	0	10.0	0	0	0	0	0
C=CC[C@H](CC(=O)N(CCO)Cc1ccccc1)C(=O)N[C@@H](COC(=O)[C@H](CC=C)CC(=O)OC(C)(C)C)Cc1c[nH]c2ccccc12	0	0	0	0	0	0	-	-
CC1(C(=O)NS(=O)(=O)c2cccs2)CCN1C(=O)c1cccc(F)c1 (centres undefined)	0	0	0	14	0	0	0	0
O=C(CCCC(=O)OCC(=O)c1ccc(Cl)cc1)NC1CCCCC1	0	0	0	0	0	0	-	-
CCOC(=O)c1[nH]c2ccc(F)cc2c1NC(=O)CCN1CCSCC1	0	0	0	0	0	0	-	-
COc1ccc(S(=O)(=O)N2CCOC23CCN(C(=O)c2ccccc2OC)CC3)cc1	0	0	0	0	0	0	-	-
COc1cc(/C=C2\C(=O)N(c3cccc(C(=O)O)c3)N=C2C)ccc1OCc1ccccc1	0	0	0	0	0	0	-	-
CCN(CC)CCNC(=O)c1ccc2c(c1NCCO)C(=O)c1ccccc1C2=O	0	0	0	0	0	0	-	-
CCN(CC)c1ccc(C(=O)NNC(=O)CCNC(=O)c2ccccc2)cc1	0	0	0	0	0	0	-	-
CC(C)CC(NC(=O)c1ccccc1)C(=O)OCC(=O)Nc1ccc(Br)cn1 (centres undefined)	0	0	11	0	0	0	0	0
c1csc(CNCCN2CCOCC2)c1	0	0	12	0	0	0	0	0
COC(=O)c1ccc(NC(=O)CN(C)S(=O)(=O)c2ccc(OC)c(C)c2)cc1	0	0	9.6	0	0	0	0	0
Brc1cnc(OCc2ccccc2)nc1OCc1ccccc1	0	0	0	12	0	0	0	0
O=C(CNS(=O)(=O)c1ccccc1)N1CCN(Cc2ccccc2)CC1	0	0	0	0	0	0	-	-
Cc1c(CC(=O)O)c(=O)oc2cc(OCc3ccc(Cl)cc3)ccc12	0	0	0	0	0	0	-	-
O=C(O)C1CCCCC1C(=O)NCCCN1CCCC1=O (centres undefined)	0	0	0	0	0	0	-	-
Cc1cc(C(=O)COC(=O)c2ccc3c(c2)OCO3)c(C)n1CC1CCCO1 (centres undefined)	0	0	0	0	0	0	-	-
CCNC(=S)NN=C1CCC(C(C)(C)C)CC1 (centres undefined)	0	0	13.0	0	0	0	0	0
Cc1ccccc1NS(=O)(=O)c1cc(C(=O)NCc2ccco2)ccc1C	0	0	10	0	0	0	0	0
O=C1/C(=C/c2ccco2)SC(=S)N1c1cccnc1	0	0	11.9	0	0	0	0	0
O=C(Nc1ncc2c(n1)CC(c1cccc(Cl)c1)CC2=O)c1ccco1 (centres undefined)	0	0	19	0	0	0	0	0
Cc1ccc(/C=C2/SC(=O)N(CC(=O)N3CCOCC3)C2=O)s1	0	0	0	0	0	0	-	-
COC(=O)C(NC(=O)CCc1c(C)nc2ncnn2c1C)C(C)C (centres undefined)	0	0	9.7	0	0	0	0	0
CN1CC[C@]2(CCN3CCc4c(oc5ccccc45)[C@@H]3C2)N(C)C1=O	0	0	0	25.1	0	0	0	0
NS(=O)(=O)c1ccc(NC(=S)NC(=O)C2CCCCC2)cc1	0	0	11.5	0	0	0	0	0
SMILES	ADAM10 inh	proKLK7 act	PLC-gamma1 inh	PLCb3 inh	HGIII-sPLA2 inh	ADAM17 inh	PLCg1 ctr	PLCbeta3 conf
Cc1ccc(C)c(N(Cc2ccccc2F)S(C)(=O)=O)c1	0	0	10.4	0	0	0	0	0
CC(C)C(C)NC(=O)COC(=O)C1CCN(S(=O)(=O)c2ccc3c(c2)OCCO3)CC1 (centres undefined)	0	0	11	0	0	0	0	0
COC(=O)[C@]12CCCCC=C1N(Cc1ccc(OC)cc1)C(=O)[C@@H]2CC(=O)N1CCSCC1	0	0	0	0	0	0	-	-
COc1ccc(CSc2nnc(C)n2N)cc1[N+](=O)[O-]	0	0	10	0	0	0	0	0
CN(CCc1nc2ccc(Cl)cc2[nH]1)Cc1nc(CC2CC2)no1	0	0	0	0	0	0	-	-
O=C(C[C@@H]1C/C=C/CC[C@@H](Cc2ccc(F)cc2)C(=O)O[C@H](c2ccccc2)CNC1=O)NCCO	0	0	0	0	0	0	-	-
O=C(NCCc1ccc(Cl)cc1Cl)c1cncc(Br)c1	0	0	11	0	0	0	0	0
COc1cc2c(C#N)c(N3CCCC3)nc(N)c2c(N)n1	0	0	0	0	0	0	-	-
O=C(C(=O)N1CCN(C(=O)c2cc(C(F)(F)F)cc(C(F)(F)F)c2)CC1)c1cccc(C(F)(F)F)c1	0	0	0	0	0	0	-	-
O=C(/C=C/c1cccs1)NNC(=O)c1cccc([N+](=O)[O-])c1	0	0	0	0	0	0	-	-
Cc1cccc(NCC(=O)N/N=C\c2cccn2C)c1	0	0	11	0	0	0	0	0
Cc1cc2oc(C(=O)Nc3nonc3C)c(C)c2cc1C	0	0	9.6	0	0	0	0	0
COc1ccc(N2C(=S)N=C(Nc3ccccc3)C23CCCCC3)cc1	0	0	15.3	0	0	0	0	0
COc1ccc2ccccc2c1C1CC(=O)N2CN(C)CSC2=C1C#N (centres undefined)	0	0	11	0	0	0	0	0
CCOC(=O)c1[nH]c2ccc(C)cc2c1N	0	0	0	0	0	0	-	-
CC(C)(C)C1CCC(=NNC(=S)Nc2cccnc2)CC1 (centres undefined)	0	0	0	0	0	0	-	-
O=C(Nc1ccc(F)cc1)Nc1nnc(COc2ccccc2F)s1	0	0	11.5	0	0	0	0	0
COc1ccc(C2NC(=O)NC(C)=C2C(=O)OCC2CCCCC2)cc1OC (centres undefined)	0	0	10.9	0	0	0	0	0
COc1ccc(N2CCN(C(=O)C(=O)c3c[nH]c4ccccc34)CC2)cc1	0	0	9.8	0	0	0	0	0
Cc1cc(C)nc(N(C#N)CCOc2ccc(Cl)cc2)n1	0	0	9.8	0	0	0	0	0
CC(C)CC(=O)Nc1cccc(NC(=O)CC(C)C)n1	0	0	10	0	0	0	0	0
CC(C)C[C@H](NC(=O)c1[nH]cnc1C(=O)N[C@@H](Cc1ccccc1)C(=O)OCc1ccccc1)C(=O)OC(C)(C)C	0	0	0	0	0	0	-	-
